Where “and” joins values, the source holds several entries; their conditions need not be identical. Equal values may be shown once. Inconclusive results are not listed. Calls of active or inactive are those of the source. Unless noted, calls come from the whole dose curve; as a rule, active = well fitted curve in the direction sought with a large enough effect; inconclusive = small, poorly fitted or top-dose-only effect, or another doubt; inactive = no such curve, though single readings can be large; an effect the other way counts as inactive or inconclusive.

In experiment [1] the target is Cytochrome P450 2C19 (Homo sapiens) (UniProt P33261). Briefly: qHTS Assay for Inhibitors and Substrates of Cytochrome P450 2C19 (AID 899). Note: nearly all actives have a fitted effect of over 60% in size. Note: potency is the fitted concentration of half-maximal effect. To be noted: recombinant CYP2C19, luciferin-H EGE luminescence; series mostly up to 57.1 µM. A digest of the protocol:
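5 nM human CYP2C19 with 10uM Luciferin-H EGE (at KM) in 50mM KPO4, compound preincubated 10 min at 37C, then NADPH regeneration for 60 min at 37C. Luciferin read by luminescence after detection reagent; normalized to 57uM ketoconazole as full inhibition.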

A short description of experiment [2]: qHTS Assay for Identification of Small Molecule Agonists for Hypoxia Response Element Signaling Pathway (AID 914; active = well fitted activation curve with a large enough effect in the signal ratio, with a control signal flat, not every such curve was filed as active; the % refers to the signal ratio; note: % of control where 0% means no effect). Conditions: ME-180 (cervical carcinoma) HRE-bla reporter, beta-lactamase ratio, CoCl2, 17 h; activation: stronger effect = higher value. A digest of the protocol:
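HRE-bla ME-180 assay for agonist-like enhancement of an EC50 CoCl2 stimulus: 17 h at 37 degrees Celsius, CCF4 for 2.5 h, ratiometric 460/530 nm signal converted to %Activity and fitted to AC50.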
In general terms: In qHTS, concentration-response curves come from the screen itself.

The target of experiment [3] is Cytochrome P450 3A4 (Homo sapiens) (UniProt P08684). Briefly: qHTS Assay for Inhibitors and Substrates of Cytochrome P450 3A4 (AID 884). Note: nearly all actives have a fitted effect of over 50% in size. Note: potency is the fitted concentration of half-maximal effect. To be noted: recombinant CYP3A4, Luciferin-PPXE luminescence; series mostly up to 57.1 µM. A digest of the protocol: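 20 nM human CYP3A4 with 25 uM Luciferin-PPXE (at KM) in 200 mM KPO4, preincubated 10 min with compound; NADPH regeneration started a 60 min RT reaction. Luciferin detected by luminescence, normalized to 57 uM ketoconazole as full inhibition.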
Cytochrome P450 3A4 (Homo sapiens), sequence (P08684 whole entry, looked up): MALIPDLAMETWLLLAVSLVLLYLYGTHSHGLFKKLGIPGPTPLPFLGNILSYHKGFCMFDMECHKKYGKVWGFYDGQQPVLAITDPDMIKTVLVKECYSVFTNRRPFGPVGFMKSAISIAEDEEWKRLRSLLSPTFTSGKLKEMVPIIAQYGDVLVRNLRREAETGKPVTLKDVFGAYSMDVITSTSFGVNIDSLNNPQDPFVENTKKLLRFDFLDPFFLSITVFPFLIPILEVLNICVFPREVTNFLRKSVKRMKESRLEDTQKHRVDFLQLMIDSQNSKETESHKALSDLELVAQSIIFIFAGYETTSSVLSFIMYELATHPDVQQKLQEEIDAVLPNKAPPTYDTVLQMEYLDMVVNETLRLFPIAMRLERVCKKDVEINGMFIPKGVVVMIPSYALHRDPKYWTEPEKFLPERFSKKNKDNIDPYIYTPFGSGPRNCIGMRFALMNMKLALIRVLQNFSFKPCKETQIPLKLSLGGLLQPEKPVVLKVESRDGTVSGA

In experiment [4] the target is DNA dC->dU-editing enzyme APOBEC-3G (Homo sapiens) (UniProt Q9HC16). Briefly: qHTS for inhibitors of Vif-A3G interactions: Validation (AID 588379). Note: 0% is about no effect. Conditions: Vif-A3G protein interaction assay; series mostly up to 46.1 µM. A digest of the protocol: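 HeLa cells stably expressing Vif and A3G-eYFP, 700 cells/well, incubated overnight at 37 deg C, then exposed to compound overnight at 37 deg C. Inhibition of Vif-mediated degradation read as increased yellow fluorescence (Ex 488/Em 500-530) by laser-scanning cytometry.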
DNA dC->dU-editing enzyme APOBEC-3G (Homo sapiens), sequence (Q9HC16 whole entry, looked up): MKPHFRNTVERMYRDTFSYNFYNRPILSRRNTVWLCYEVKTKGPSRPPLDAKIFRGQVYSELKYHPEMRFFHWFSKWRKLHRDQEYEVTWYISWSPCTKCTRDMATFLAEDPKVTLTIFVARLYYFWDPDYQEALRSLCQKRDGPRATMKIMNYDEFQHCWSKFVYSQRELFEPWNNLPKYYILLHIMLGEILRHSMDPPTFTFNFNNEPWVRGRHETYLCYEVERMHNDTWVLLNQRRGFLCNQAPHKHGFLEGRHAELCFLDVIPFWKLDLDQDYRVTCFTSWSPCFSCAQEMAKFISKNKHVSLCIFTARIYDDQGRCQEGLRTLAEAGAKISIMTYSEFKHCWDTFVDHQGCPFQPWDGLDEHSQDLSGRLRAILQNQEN

For experiment [5], the target named is Guanine nucleotide-binding protein G(i) subunit alpha-1 (Homo sapiens) (UniProt P63096). Description: qHTS Assay for Inhibitors of RGS12 GoLoco Motif Activity (Green Fluorophore) (AID 879).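 Note: 0% = labeled peptide with Gαi1 and full inhibition = labeled peptide alone without protein; negative values mean loss of peptide binding seen as reduced polarization.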 Conditions: Galphai1/FITC-RGS12 GoLoco peptide, fluorescence polarization; series mostly up to 57.1 µM. A digest of the protocol:
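Fluorescence polarization assay: 50 nM Gαi1 with 10 nM FITC-labeled RGS12 GoLoco peptide in 10 mM Tris pH 7.5, 150 mM NaCl, 0.1 mM GDP, 0.05% NP40, 10 min at room temperature with compound.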

Experiment [6] can be described thus: qHTS Assay for Identification of Small Molecule Agonists for Thrombopoietin (TPO) Signaling Pathway (AID 917). Note: % is set by controls: 0 for no effect and ±100 for the full control effect. Conditions: TPO signaling pathway reporter cells, agonist qHTS, stimulated with TPO at its EC50; series mostly up to 38.5 µM. The gist of the method: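 We measured Glycoprotein IIb promoter–luciferase output in IL-3-starved Ba/F3 murine cells expressing the human TPO receptor after 24 hrs at 37 C with compounds and 26 pM TPO.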

The target of experiment [7] is Muscarinic acetylcholine receptor M1 (Rattus norvegicus) (UniProt P08482). Briefly: qHTS Assay for Antagonists of Acetylcholine Muscarinic M1 Receptor: Kinetic Measurement of Intracellular Calcium Response (AID 943). Note: nearly all actives have a fitted effect of over 75% in size. Conditions: M1-expressing cells, kinetic intracellular calcium fluorescence; series mostly up to 35.3 µM. A digest of the protocol:
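CHO cells expressing rat M1 receptor, Fluo-4 loaded, preincubated 10 min with compound, then stimulated with EC80 carbachol (100 nM final). Kinetic calcium fluorescence over 4 min; response taken as peak over basal signal.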

Experiment [8] has the same target. Briefly: qHTS Assay for Antagonists of Acetylcholine Muscarinic M1 Receptor: Measurement of IP-One Response (AID 944). Note: nearly all actives have a fitted effect of over 75% in size. To be noted: CHO-M1 cells, IP-One HTRF, antagonist mode; series mostly up to 46.1 µM. The gist of the method:
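CHO cells stably expressing rat M1, pretreated 10 min with compound, then stimulated 30 min with carbachol at EC80 (200 nM) in LiCl-containing buffer pH 7.4; IP1 accumulation read by HTRF competition (665/620 nm).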

The target in experiment [9] is Pyruvate kinase (Leishmania mexicana) (UniProt Q27686). Description: qHTS Validation Assay for Inhibitors of Leishmania Mexicana Pyruvate Kinase (AID 945).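 Note: 0% = DMSO only neutral control wells.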 To be noted: purified L. mexicana pyruvate kinase, enzyme activity, E451W mutant enzyme; series mostly up to 57.5 µM. A digest of the protocol:
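Eight-point qHTS titrations; enzyme 0.2 nM LmPYK (E451W mutant); substrates 0.5 mM PEP, 0.1 mM ADP; 7 mM MgCl2; 1 h room temperature; PKLight luminescence normalized to neutral control.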

Experiment [10] has as its target Pyruvate kinase PKM (Homo sapiens) (UniProt P14618). Description: qHTS Assay for Activators of Human Muscle Pyruvate Kinase (AID 954; active = well fitted curve in the direction sought with a large enough effect, not every such curve was filed as active;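 note: 0% = uninhibited enzyme and -100% = no enzyme or full thiadiazolimine inhibition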). To be noted: purified human muscle pyruvate kinase, luciferase-coupled luminescence, 1 h; series mostly up to 57.5 µM. A digest of the protocol:
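Reaction: 0.1 nM purified PKM2 with 0.5 mM phosphoenolpyruvate and 0.1 mM ADP, room temperature, 1 h. Readout: luciferase-based ATP luminescence after stop reagent. Activators judged against a 0.3 nM enzyme column.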

For experiment [11], the target named is Alpha-galactosidase A (Homo sapiens) (UniProt P06280). Description: Counterscreen for Glucocerebrosidase Inhibitors: qHTS Assay for Human alpha-Galactosidase at pH 4.5 (AID 992). Note: 0% is about no effect. To be noted: purified enzyme, fluorogenic substrate; series mostly up to 76.9 µM. A digest of the protocol:
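Concentration-response curves (0.7 nM to 77 uM final) were modeled with the Hill equation to give AC50. Reactions: 2 nM enzyme, 80 uM fluorogenic alpha-galactoside, pH 4.5 citric acid buffer, 20 min, room temperature.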
(A counterscreen serves to expose hits that act by an unwanted route or on another target.)

For experiment [12], the target named is alpha-glucosidase (Oryza sativa, rice) (UniProt Q653V4). Briefly: Counterscreen for Glucocerebrosidase Inhibitors: qHTS Assay for Rice alpha-Glucosidase at pH 5.0 (AID 997).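 Note: 0% = full activity with enzyme and -100% = basal without enzyme.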 To be noted: rice alpha-glucosidase enzyme activity; series mostly up to 76.9 µM. The gist of the method:
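Rice alpha-glucosidase (4 nM final) with 400 uM 4-methylumbelliferyl-alpha-D-glucopyranoside in citrate buffer pH 5.0, 20 min at room temperature, stopped at pH 10; fluorescence 365/440 nm, compounds 0.7 nM–77 uM, AC50 from Hill fits.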

The nature of experiment [13]: qHTS Assay for Identifying Gametocytocidal Compounds (AID 743244). Note: potency is the fitted concentration of half-maximal effect. To be noted: P. falciparum 3D7 stage III-V gametocytes, alamarBlue, 72 h; max response: stronger effect = lower value. The gist of the method: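 Fluorescence at Ex 525/Em 598 nm, recorded 24 h after alamarBlue addition, reports residual metabolic activity of 3D7 gametocytes (stages III–V) following 72 h compound exposure at 37 °C, 5% CO2.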

A short description of experiment [14]: qHTS profiling for inhibitors of Plasmodium falciparum (3D7) proliferation (AID 743322).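 Note: infected erythrocytes exposed to compound for 72 h before lysis; 100% = DMSO vehicle wells and 0% = 0.29 µM artemisinin.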 To be noted: P. falciparum 3D7 proliferation; at 9.63 µM (top of the series). A digest of the protocol:
(§1)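 Erythrocytes infected with P. falciparum (0.3% parasitemia, 2.5% hematocrit) incubated with compounds 72 h at 37 C, 5% CO2. Lysis with saponin/Triton buffer containing SYBR Green I, overnight at room temperature in the dark; DNA fluorescence (485/535 nm) normalised to 0.29 uM artemisinin and DMSO.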

Experiment [15] is described as follows: qHTS profiling for inhibitors of Plasmodium falciparum (DD2) proliferation (AID 743323; call rule not given here). Conditions: lower = more inhibition; at 9.63 µM (top of the series). The gist of the method: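 1536-well qHTS; infected RBCs 0.3% parasitemia/2.5% Hct final; cpd 72 h 37 C 5% CO2; lysis buffer + SYBR Green I, o/n RT dark; FI 485/535; norm. to 0.29 uM artemisinin and DMSO, plate-stack corrected.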

Experiment [16] in a line: qHTS profiling for inhibitors of Plasmodium falciparum (HB3) proliferation (AID 743324).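 Note: 100% = DMSO vehicle wells and 0% = artemisinin-treated control wells.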 To be noted: Plasmodium falciparum HB3 blood-stage proliferation; at 9.63 µM (top of the series). A digest of the protocol: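 P. falciparum HB3 grown in erythrocytes (0.3% parasitemia, 2.5% hematocrit final) with compound for 72 h at 37 C, 5% CO2. Parasite DNA detected by SYBR Green after saponin/triton lysis overnight; normalized to 0.29 uM artemisinin and DMSO.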

Experiment [17] is described as follows: qHTS profiling of the MIPE4 collection as inhibitors of Plasmodium falciparum (3D7) proliferation (AID 743344; call rule not given here;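 note: scaled between DMSO vehicle wells and 0.29 µM artemisinin as full inhibition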). To be noted: P. falciparum 3D7 in erythrocytes, SYBR Green DNA fluorescence, 72 h; at 9.64 µM (top of the series). The gist of the method: as §1
A short description of experiment [18]: qHTS profiling of the MIPE4 collection as inhibitors of Plasmodium falciparum (DD2) proliferation (AID 743345; call rule not given here). Conditions: P. falciparum Dd2 in erythrocytes, SYBR Green DNA, 72 h; at 9.64 µM (top of the series). A digest of the protocol:
as §1

Experiment [19] in a line: qHTS profiling of the MIPE4 collection as inhibitors of Plasmodium falciparum (DD2) proliferation (Rep 2) (AID 743346; call rule not given here). Conditions: P. falciparum Dd2 in erythrocytes, SYBR Green DNA, 72 h; at 9.64 µM (top of the series). The gist of the method: as §1
The nature of experiment [20]: qHTS profiling of the MIPE4 collection as inhibitors of Plasmodium falciparum (HB3) proliferation (AID 743347; call rule not given here;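 note: plate controls were DMSO vehicle wells for no effect and artemisinin wells for full effect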). Conditions: P. falciparum HB3 in erythrocytes, SYBR Green DNA, 72 h; at 9.64 µM (top of the series). The gist of the method: as §1

Cytochrome P450 2C19 (Homo sapiens), sequence (P33261 whole entry, looked up): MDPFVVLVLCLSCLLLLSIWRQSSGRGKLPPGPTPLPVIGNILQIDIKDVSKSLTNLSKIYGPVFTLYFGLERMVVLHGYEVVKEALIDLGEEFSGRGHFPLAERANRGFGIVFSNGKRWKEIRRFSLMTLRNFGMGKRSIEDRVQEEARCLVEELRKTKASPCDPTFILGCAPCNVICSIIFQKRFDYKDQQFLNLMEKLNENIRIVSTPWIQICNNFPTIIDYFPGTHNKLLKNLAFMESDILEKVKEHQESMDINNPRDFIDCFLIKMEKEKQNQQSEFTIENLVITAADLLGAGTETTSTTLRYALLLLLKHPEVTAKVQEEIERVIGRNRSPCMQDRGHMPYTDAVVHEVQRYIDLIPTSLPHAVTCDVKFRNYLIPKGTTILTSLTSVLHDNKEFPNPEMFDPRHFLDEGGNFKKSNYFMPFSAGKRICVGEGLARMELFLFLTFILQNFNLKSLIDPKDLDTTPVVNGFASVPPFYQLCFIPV
Muscarinic acetylcholine receptor M1 (Rattus norvegicus), sequence (P08482 whole entry, looked up): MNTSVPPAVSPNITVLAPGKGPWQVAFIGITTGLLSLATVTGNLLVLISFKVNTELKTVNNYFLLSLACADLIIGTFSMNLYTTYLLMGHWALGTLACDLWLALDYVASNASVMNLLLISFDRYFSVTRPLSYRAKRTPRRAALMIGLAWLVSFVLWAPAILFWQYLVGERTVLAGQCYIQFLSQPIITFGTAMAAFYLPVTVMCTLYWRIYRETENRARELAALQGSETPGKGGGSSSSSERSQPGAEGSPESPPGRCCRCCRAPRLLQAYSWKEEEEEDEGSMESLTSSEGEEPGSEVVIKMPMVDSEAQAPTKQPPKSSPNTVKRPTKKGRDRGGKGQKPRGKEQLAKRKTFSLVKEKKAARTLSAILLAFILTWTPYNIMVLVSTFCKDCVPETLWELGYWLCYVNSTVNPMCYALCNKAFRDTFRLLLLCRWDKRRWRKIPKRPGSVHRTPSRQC
Pyruvate kinase (Leishmania mexicana), sequence (Q27686 2-499 E452W): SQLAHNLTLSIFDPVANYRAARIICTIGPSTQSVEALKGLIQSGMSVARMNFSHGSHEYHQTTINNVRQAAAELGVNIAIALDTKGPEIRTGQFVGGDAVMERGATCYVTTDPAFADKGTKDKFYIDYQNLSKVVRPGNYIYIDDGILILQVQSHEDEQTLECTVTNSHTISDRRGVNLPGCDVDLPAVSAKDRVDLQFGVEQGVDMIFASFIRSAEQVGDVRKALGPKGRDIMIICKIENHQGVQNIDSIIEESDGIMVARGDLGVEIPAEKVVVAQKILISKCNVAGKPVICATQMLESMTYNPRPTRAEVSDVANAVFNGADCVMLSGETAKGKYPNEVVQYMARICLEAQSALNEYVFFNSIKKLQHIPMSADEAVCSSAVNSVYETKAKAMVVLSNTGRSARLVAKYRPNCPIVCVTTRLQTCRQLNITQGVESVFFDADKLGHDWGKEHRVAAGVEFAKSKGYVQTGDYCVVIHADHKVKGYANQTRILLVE
Alpha-galactosidase A (Homo sapiens), sequence (P06280 whole entry, looked up): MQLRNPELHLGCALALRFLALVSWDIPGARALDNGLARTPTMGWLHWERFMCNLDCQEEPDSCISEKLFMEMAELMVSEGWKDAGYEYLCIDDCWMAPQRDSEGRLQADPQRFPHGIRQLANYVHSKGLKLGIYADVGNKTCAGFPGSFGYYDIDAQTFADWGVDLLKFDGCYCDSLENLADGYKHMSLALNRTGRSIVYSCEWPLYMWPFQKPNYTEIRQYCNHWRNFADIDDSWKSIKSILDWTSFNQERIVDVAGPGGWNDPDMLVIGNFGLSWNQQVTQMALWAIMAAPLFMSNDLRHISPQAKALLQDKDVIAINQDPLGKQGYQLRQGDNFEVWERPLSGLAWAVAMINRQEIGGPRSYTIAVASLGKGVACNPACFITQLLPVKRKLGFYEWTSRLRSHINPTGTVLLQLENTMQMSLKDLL
Pyruvate kinase PKM (Homo sapiens), sequence (P14618 whole entry, looked up): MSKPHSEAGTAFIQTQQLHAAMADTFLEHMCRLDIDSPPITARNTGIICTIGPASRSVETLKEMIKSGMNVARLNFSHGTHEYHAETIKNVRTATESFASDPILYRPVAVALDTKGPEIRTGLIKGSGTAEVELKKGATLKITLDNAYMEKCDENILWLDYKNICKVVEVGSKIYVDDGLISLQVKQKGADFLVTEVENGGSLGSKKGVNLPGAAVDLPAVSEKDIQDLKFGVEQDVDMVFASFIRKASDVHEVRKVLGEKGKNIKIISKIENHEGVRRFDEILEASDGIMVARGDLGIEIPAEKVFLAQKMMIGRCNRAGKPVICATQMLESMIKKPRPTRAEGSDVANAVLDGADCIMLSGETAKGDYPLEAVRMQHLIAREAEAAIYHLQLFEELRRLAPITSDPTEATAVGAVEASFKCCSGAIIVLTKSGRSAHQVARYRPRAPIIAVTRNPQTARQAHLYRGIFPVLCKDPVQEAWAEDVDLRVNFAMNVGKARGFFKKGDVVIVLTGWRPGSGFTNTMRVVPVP
Guanine nucleotide-binding protein G(i) subunit alpha-1 (Homo sapiens), sequence (P63096 whole entry, looked up): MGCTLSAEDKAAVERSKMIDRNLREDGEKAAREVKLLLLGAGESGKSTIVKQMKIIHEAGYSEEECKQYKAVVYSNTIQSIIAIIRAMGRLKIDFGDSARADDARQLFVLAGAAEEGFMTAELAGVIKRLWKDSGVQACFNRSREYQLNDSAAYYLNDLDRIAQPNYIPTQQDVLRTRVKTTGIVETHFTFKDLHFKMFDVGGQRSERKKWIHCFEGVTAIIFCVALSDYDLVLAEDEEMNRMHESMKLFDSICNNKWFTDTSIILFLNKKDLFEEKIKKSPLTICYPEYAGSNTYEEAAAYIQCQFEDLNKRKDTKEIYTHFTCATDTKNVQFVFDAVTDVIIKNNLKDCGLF

Turning to `C[C@@]1(O)CCOC(=O)C1`, the Potency result in experiment [1] was “inactive”.

Take `CS(=O)(=O)Nc1cccc(-c2nc(Nc3ccccc3)c3ccccc3n2)c1`: the activation in [2] is 6.74% (inactive).

In the case of `Clc1ccc(CC[C@H](Cn2ccnc2)Sc2c(Cl)cccc2Cl)cc1`, the Potency in experiment [1] was 2.5 nM (active).

In the case of `COc1cc2cc3c4cc(OC)c(OC)cc4cc[n+]3c(C)c2cc1OC`, the Potency in [3] is 15.8 µM (active).

As to `C[C@H]1CC[C@@H]2[C@@H](C)[C@H]3[C@H](C[C@H]4[C@@H]5CC=C6C[C@@H](O[C@]7(O[C@H]8O[C@@H](C)[C@@H](O)[C@@H](O)[C@@H]8O)C[C@@H](O[C@@H]8O[C@H](CO)[C@@H](O)[C@H](O)[C@@H]8O)[C@@H](O)[C@H](CO)O7)CC[C@]6(C)[C@H]5CC[C@@]34C)N2C1`, the Potency entry in experiment [3] and in experiment [1] was “inactive” in each case.

In the case of `CS(=O)(=O)Nc1cccc(-c2nc(Nc3ccc(F)cc3)c3ccccc3n2)c1`, the Potency in experiment [3] was 6.31 µM (active); in experiment [1], 7940 nM (active).

Take `COc1ccc([C@@H]2CC(=O)c3c(O)cc(O)cc3O2)cc1O`: the Potency in experiment [3] is 15.8 µM (active); in experiment [1], 5.01 µM (active) and 7.94 µM (active). Besides, the result in [4] was inactive.

On to `C[C@@]12CCC(=O)C[C@@H]1CC(=O)[C@H]1[C@H]3CCC[C@]3(C)C(=O)C[C@@H]12` (tested in a mixture with another compound), for which the activation in [2] was -12.7% (inactive).

With `COc1cc(N)c(Cl)cc1C(=O)N[C@H]1CCN(CCCOc2ccc(F)cc2)C[C@H]1OC`, the outcome in experiment [1] was inactive.

Take `C[C@@H](C(=O)O)c1ccc(N2Cc3ccccc3C2=O)cc1`: the Potency result in [3] is “inactive”.

Take `CC(=O)/C(C)=N\O`: the result in experiment [5], in [6], in experiment [7], in experiment [8], in experiment [9] and in experiment [10] was inactive. The outcome in experiment [11], in [12] and in experiment [4] was inactive.

Regarding `CC(=O)S[C@H]1CC2=CC(=O)CC[C@@]2(C)[C@H]2CC[C@@]3(C)[C@H](CC[C@]34CCC(=O)O4)[C@@H]12`, the activation in experiment [2] was -20.6% (inactive).

Take `Cc1onc(-c2c(Cl)cccc2Cl)c1C(=O)N[C@H]1C(=O)N2[C@H]1SC(C)(C)[C@H]2C(=O)O`: the Potency result in experiment [3] and in experiment [1] was “inactive” each time.

For the compound `Cc1noc(C)c1-c1nc(Nc2ccncc2)c2ccccc2n1`, the Potency in experiment [3] is 0.316 µM (active).

`CC(=O)OCC(=O)[C@@]1(OC(C)=O)[C@H](C)C[C@H]2[C@@H]3C[C@H](F)C4=CC(=O)C=C[C@@]4(C)[C@]3(F)[C@H](O)C[C@@]21C`: the Potency entry in experiment [3] is “inactive”.

As for `O[C@H](c1cc(C(F)(F)F)nc2c(C(F)(F)F)cccc12)[C@H]1CCCCN1`, the Potency in experiment [13] is 0.0894 µM (active). Moreover, the remaining parasite growth % (stronger effect = lower value) in [14] is -0.0865%. Besides, the activity, percent of control in [15] was found to be 1.34%. Besides, in experiment [16], the remaining proliferation (% of control), lower = more inhibition was found to be 0.677%. In [17], this compound yielded a parasite growth, % of DMSO control of 8.08%. This compound also returned a parasite growth remaining, % of DMSO control (lower = more inhibition) in experiment [18] of 8.4%. In experiment [19], this compound yielded a parasite growth, % of control (lower = inhibition) of 18.7%. Besides, the growth, % of control in experiment [20] came to 4.87%.

On to `Cc1ccc2c(c1)c1c3n2CCN[C@H]3CCC1`, for which the compound was called inactive in [4].

For the compound `Cc1ncc([N+](=O)[O-])n1C[C@H](O)CCl`, the activation in [2] was -4.65% (inactive).

(Values after PubChem BioAssay (NCATS).)
